Assay outcomes from PubChem BioAssay.
Hits are enriched below; roughly 4.9% of the tested compounds scored in any of these assays.
MPTP block = inhibitors of mitochondrial permeability transition pore; AID 602449; isolated mouse mitochondria, Ca2+ swelling absorbance, 30 min; inhibition, % at 10 µM; 360,000 tested, 1.4% active;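 active = inhibition of 50% or more, scaled per plate between neutral and stimulator controls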;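 also: 0% = DMSO wells given calcium and 100% = 1 mM EGTA wells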
HSF1 inhib = HSF1 inhibition; NIH3T3-HGL HSE-luciferase, MG132-induced, luminescence 8 h; stronger effect = lower value; activity change, negative = inhibition, % at 7.5 µM (by protocol); 300,000 tested, 0.77% active;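 active = more than half of replicate wells show activity change below -50%, luminescence cut by over half; inconclusive = some wells, but at most half, below -50%; inactive = no replicate well below -50%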;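 also: luciferase reports HSF-1 transcriptional activity via heat shock element; 0% = median of DMSO wells and -100% = zero luminescence signal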
Platelet DG rel = modulates dense granule release in human platelets. human platelet-rich plasma, SFLLRN dense granule ATP release, luminescence. inhibition, %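 (compounds screened at 7.5 µM in platelet-rich plasma)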. 300,000 tested, 0.22% active;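 active = mean replicate score, as percent of positive control, at or above 50; inconclusive = mean below 50 but at least one replicate at or above 50; inactive = mean and every replicate below 50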
HSP90 inh = blocks HSP90-mediated luciferase refolding in reticulocyte lysate | Rabbit reticulocyte lysate, luciferase refolding luminescence, 3 h | inhibition, % at 5.6 µM | 290,000 tested, 0.91% active | AID 1789;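 active = inhibition above the screen-wide mean plus 3 SD, computed separately per campaign, cut at about 16% in these data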;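 also: 0% = DMSO wells and 100% = 60 µM geldanamycin wells; inhibitors lower the luminescence because luciferase stays unfolded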
HSF1 activator = increases HSF-1 driven luciferase reporter signal | NIH3T3-HGL HSF-1 luciferase reporter, MG132, 8 h; 100% = twice DMSO control signal | activation, % at 9 µM | 300,000 tested, 1.7% active;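 active = mean replicate activation of at least 50% with a set share of replicates each reaching 50%; inconclusive = only one of those two conditions met; inactive = mean below 50% and too few replicates reaching it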;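 also: 0% = median of the neutral control wells and 100% = twice that signal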
dFosB activator = enhances mouse delta FosB homodimer DNA binding. purified delta FosB, TAMRA-CDK5 oligo fluorescence polarization; percent of positive-control signal above neutral wells. activation, % at 25 µM. 340,000 tested, 0.99% active. AID 493131;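 active = mean activation above about 17%, with every replicate also reaching it, limit read from the data, passing the limit was not always enough; inconclusive = only one of the two conditions met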
Target sequence (P13346 whole entry, looked up): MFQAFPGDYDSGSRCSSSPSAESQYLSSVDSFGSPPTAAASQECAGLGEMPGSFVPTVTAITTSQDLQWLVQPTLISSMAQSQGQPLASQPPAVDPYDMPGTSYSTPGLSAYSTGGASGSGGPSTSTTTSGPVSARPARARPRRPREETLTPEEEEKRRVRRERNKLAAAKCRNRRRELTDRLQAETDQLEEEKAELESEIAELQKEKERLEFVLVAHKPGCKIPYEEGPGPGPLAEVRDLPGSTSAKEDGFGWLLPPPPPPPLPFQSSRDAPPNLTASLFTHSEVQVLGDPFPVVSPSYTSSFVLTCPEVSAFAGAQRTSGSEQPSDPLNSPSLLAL
HSP90 confirm = HSP90 inhibition, confirmation assay; shares compounds with HSP90 inh; rabbit reticulocyte lysate, luciferase refolding luminescence, 3 h; inhibition, % at 5.9 µM; 2,300 tested, 64% active; AID 1846; in the data active = inhibition above about 18%;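 also: 0% = vehicle wells and 100% = reference inhibitor wells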
FLuc counter = blocks native firefly luciferase in HSP90 counter-screen; purified native firefly luciferase, luminescence; 2,300 tested, 48% active; shares compounds with HSP90 inh; inhibition, % at 5.9 µM; AID 1847;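 active = inhibition above the mean inhibition of all tested sample wells plus 3 SD, cut at about 10% in these data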;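 also: 0% = DMSO with luciferase and 100% = wells lacking luciferase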
Numbers without * were called inactive; u = inconclusive; x = no result given.

SMILES | MPTP block | HSF1 inhib | Platelet DG rel | HSP90 inh | HSF1 activator | dFosB activator | HSP90 confirm | FLuc counter
COc1ccc2[nH]c(C)c(C(=O)CN3CCN(C/C=C/c4ccccc4)CC3)c2c1 | 0 | -4 | 0 | 1 | 2 | -2 | x | x
O=C(Cn1cc(C(F)(F)F)cc(Cl)c1=O)Nc1cccc(Cl)c1 | 0 | 2 | 7 | 2 | -1 | 6 | x | x
Cc1c(C(=O)Nc2ccc(-c3nnc4n3CCCCC4)cc2)oc2ccc(Br)cc12 | 2 | -11 | -16 | 0 | -9 | 3 | x | x
COc1ccc(C(=O)O/N=C(\N)c2ccccc2)c(OC)c1 | 3 | -40 | 26 | 51* | -49 | -4 | 37* | 26*
c1ccc(-c2cc(-c3ccccc3)n3ncnc3n2)cc1 | 0 | 6 | -5 | 1 | 4 | -35 | x | x
CC(NC(=O)c1ccncc1)c1ccc(Cl)cc1Cl (configuration not stated) | 0 | 2 | -2 | -4 | -6 | 5 | x | x
O=C(/C=C/c1ccccc1)Nc1cc(NC(=O)/C=C/c2ccccc2)cc(C(=O)O)c1 | 0 | -3 | -4 | 32* | -14 | -21 | 41* | 9.6*
CC(=O)NC1C(=O)N=C(SCc2ccccc2)NC1=O (configuration not stated) | 0 | 6 | 0 | 49* | 22 | 5 | 2 | -5
COc1ccc(NC(=S)NNC(=O)Cn2nc([N+](=O)[O-])cc2C)cc1 | -3 | 3 | -5 | 41* | 15 | 2 | 4 | 1
O=C(NCCc1ccc(Cl)cc1)c1cc(-c2ccccn2)nc2ccccc12 | -1 | 17 | 7 | 2 | 4 | 0 | x | x
Cc1nnc2sc(-c3ccc(N(C)C)cc3)nn2c1=O | 1 | 16 | -3 | 20* | 20 | -13 | 8 | -10
N#C/C(=C\c1ccc(OCc2cccc(C(=O)O)c2)cc1)C(=O)NCc1ccco1 | 1 | -5 | -6 | 1 | -13 | -7 | x | x
Oc1ccccc1Nc1nc(NCc2ccco2)c2ccccc2n1 | 27 | 13 | 13 | 28* | -6 | u | 5 | -1
CCCC1=Nc2cc(C(=O)N3CCN(c4ccccn4)CC3)ccc2Sc2ccc(C)cc21 | 0 | 14 | -4 | 8 | 10 | -9 | x | x
CCCCN1C(=O)C(CC(=O)NCCCCc2ccccc2)CC(C(=O)N(C)C)=C1C (configuration not stated) | -1 | x | x | x | x | x | x | x
COC(=O)c1ccc(NC(=O)C[n+]2ccccc2C)cc1 | 0 | -1 | 1 | 20* | -1 | 2 | 1 | -4
COc1ccc(C(=O)Nc2nnc(SCC(=O)NCc3ccco3)s2)c(OC)c1 | -3 | -4 | -4 | 43* | 13 | -5 | 62* | 60*
c1ccc(NNC2=NCCS2)cc1 | 0 | -6 | 3 | 19* | -7 | -3 | 14 | -15
Cc1cc(C)cc(N2C(=O)CC(Sc3ncn[nH]3)C2=O)c1 (configuration not stated) | 0 | 14 | -8 | 2 | 23 | -5 | x | x
NS(=O)(=O)c1ccc(NC(=O)COC(=O)c2cc3ccccc3cc2O)cc1 | 4 | -7 | -3 | -2 | 5 | 15 | x | x
COc1ccc(OC)c(NC(=O)Cc2csc(NC(=O)Nc3ccccc3OC)n2)c1 | 0 | 10 | -12 | x | 12 | 4 | x | x
CN(C)c1ccc(/C=C(\Cl)c2nc3ccccc3s2)cc1 | 5 | x | x | 49* | x | -4 | 71* | 72*
Cc1ccc(S(=O)(=O)Nc2nc3ccccc3nc2N2CCOCC2)cc1 | -1 | x | x | x | x | -6 | x | x
CC(C)NC(=O)c1ccc(-c2ccc(F)c(F)c2)c2ccoc12 | 0 | x | x | x | x | x | x | x
CCOc1ccc(-c2cn3ccccc3n2)cc1 | 1 | x | x | 27* | x | -6 | 64* | 47*
SMILES | MPTP block | HSF1 inhib | Platelet DG rel | HSP90 inh | HSF1 activator | dFosB activator | HSP90 confirm | FLuc counter
CCN(Cc1ccncc1)C(=O)c1ccccc1NS(=O)(=O)c1ccc(Br)cc1 | 5 | 5 | 1 | 21* | -10 | -5 | -6 | -11
COC(=O)c1cc(OC)nc2ccc(Br)cc12 | 3 | 2 | -7 | 4 | 9 | -5 | x | x
COc1ccc(-n2cc(C(=O)c3ccccc3O)cn2)cc1 | -1 | -51* | 23 | 34* | -53 | -11 | 52* | 40*
Cc1cccc(N2CCN(c3nc(C)cc(C)c3C#N)CC2C)c1 (configuration not stated) | 1 | 20 | -6 | -5 | u | 0 | x | x
COc1ccc(OCc2cc(C(=O)O)c(C)o2)cc1 | x | 5 | -2 | 55* | 16 | x | 63* | 28*
COc1cccc2c1C(=O)c1ccc3ccccc3c1C2=O | -2 | 16 | -32 | 26* | 13 | -12 | -1 | -24
CN(C)c1ccc(C(CNC(=O)c2ccco2)N2CCCC2)cc1 (configuration not stated) | -1 | -8 | 8 | -3 | -2 | 3 | x | x
CCOc1ccc(/C=N/NC(=O)c2ccccc2NC(=O)c2ccc(OC)cc2)cc1 | 1 | 0 | 31 | 19* | 25 | 0 | 10 | -25
COc1cccc(C2C(C(=O)c3cc4ccccc4o3)=C(O)C(=O)N2c2cc(C)on2)c1OC (configuration not stated) | -1 | 5 | 3 | 3 | 6 | 1 | x | x
Cc1ccc(Nc2nc(-c3sc(NC(=O)c4cccc(Cl)c4)nc3C)cs2)cc1 | x | -8 | 0 | 70* | -16 | x | 46* | -14
COCCCN(C(=S)Nc1ccc(C)cc1Cl)C(C)c1ccncc1 (configuration not stated) | 0 | 2 | 7 | -6 | 0 | -11 | x | x
O=C(OCc1ccccn1)c1ccc(COc2ccc3ccccc3c2)o1 | 2 | 20 | 1 | 45* | 33 | -8 | 63* | -11
C#CCn1cc(/C=C2\NC(=O)NC2=O)c2ccccc21 | 1 | -1 | -1 | 67* | 0 | 6 | 53* | -9
O=C(O)c1ccc(-c2nc3ccccc3s2)o1 | 0 | 8 | 9 | 63* | 15 | -2 | 80* | 24*
O=C1C(Cc2ccc(O)cc2)NC(=S)N1C1CCCCC1 (configuration not stated) | 1 | 3 | 9 | 2 | -5 | -3 | x | x
C/C=C/c1cnc2c(c1)C(=O)N([C@@H](C)CO)C[C@H](C)[C@@H](CN(C)S(=O)(=O)c1ccc(C)cc1)O2 | 0 | x | x | x | x | x | x | x
CCOc1ccc(C(=O)Nc2ccc(N3CCN(C(=O)c4ccco4)CC3)cc2)cc1Br | 0 | x | x | x | x | -7 | x | x
Cn1c(-c2ccccc2)cnc1SCC(=O)N1CCCCC1 | -1 | 16 | -3 | 33* | u | 0 | 64* | 56*
CC1=C(C(=O)OCC(C)C)C(c2ccsc2)NC(=O)N1 (configuration not stated) | 0 | 10 | 2 | 24* | 11 | -9 | 2 | -5
